# According to ChEMBL document CHEMBL3988442, “University of Dundee, Small-Polar-MMV Screening Library” (2021):
# Among all 48,000 compounds or so, about 13,000 (27%) showed an effect of 50% or more. The list shows a part of the results.
# Tested on: Wolbachia pipientis
# Assay: Anti-Wolbachia Cell-Based Screen
# Format: functional
# Set-up: scale not given: in the data most compounds retested in dose-response had high values
# Details: 5 µM
row,SMILES,Percent Effect
1,CCN1C(=O)CCCC12CCCN(C(=O)c1ccoc1)C2 (stereo not drawn),-0.6496%
2,O=C(NCC1CCOCC1)[C@H]1C[C@@H]2CCN(Cc3ccncc3)C[C@@H]2O1.O=C(O)C(F)(F)F.O=C(O)C(F)(F)F,7.253%
3,COCCOc1ccc(CNc2cnc3ccccc3n2)cn1,132.7%
4,O=C(NC1CCCC1)[C@@H]1C[C@@H]2CCN(Cc3ccoc3)C[C@H]2O1.O=C(O)C(F)(F)F,111.5%
5,CCCC(=O)NCCc1nc(N(C)C)ncc1-c1ccncc1,150.4%
6,Cc1ccccc1C(NC(=O)CNC(=O)c1ccoc1C)C(C)C (stereo not drawn),-4.038%
7,CN(C)S(=O)(=O)NCC1OCCc2cn(CC3CCOCC3)nc21 (stereo not drawn),2.181%
8,CC(NC(=O)NC1CCN(Cc2ccccc2)CC1)c1nncn1C (stereo not drawn),-0.6608%
9,Cc1nc(CN2CCOC(Cn3cncn3)C2)nc2ccccc12 (stereo not drawn),-10.51%
10,CC(C)N1CCCC(C(=O)N2CCN(c3cnn(C)c(=O)c3)CC2)C1 (stereo not drawn),-17.55%
11,COCc1ncn2c1CN(C(=O)Nc1ccccc1)CC2,105.1%
12,COCC(=O)Nc1cnc(N2CCOCC2)nc1,-9.684%
13,CCOCCCC(=O)N1CCN(C(=O)Cc2cccc(OC)c2)CC1,-5.603%
14,O=C(c1ccc(-n2ccnc2)cc1)N1CCCC1,15.67%
15,CCn1cc2c(n1)CN(Cc1cnn(C)c1)CC2COCC1CC1.O=C(O)C(F)(F)F (stereo not drawn),12.58%
16,Cc1cccc(CN2CCN(C(=O)c3cnc(C)[nH]c3=O)CC2)c1,-2.506%
17,COc1coc(CN2CCCC(CCc3ccc(F)c(F)c3)C2)cc1=O (stereo not drawn),29.51%
18,CC(C)CC(=O)N1CC(=O)c2sc(NCCc3ccccc3)nc2C1,112.3%
19,CCc1ccc(C(=O)N2CCCN(Cc3csc(CC)n3)CC2)o1,-14.26%
20,Cc1csc(N2CCN(CCCN3CCCC3=O)CC2)n1,-4.511%
21,COc1ccccc1CN1CC(O)CN(C(=O)OCC(C)C)CC1=O (stereo not drawn),126.7%
22,O=c1[nH]c(C2CCOC2)nc2cc(F)c(F)cc12 (stereo not drawn),-25.67%
23,COCc1csc(NC(=O)N2CCC(Cc3cnn(C)c3)C2)n1 (stereo not drawn),102.3%
24,CC1CCCCN1CCNC(=O)NCc1ccc(C#N)cc1F (stereo not drawn),4.831%
25,CCN(Cc1ccncc1)C1CCCN(Cc2ccc(F)cc2OC)C1 (stereo not drawn),-6.511%
26,CCN(C)Cc1cccc(CNC(=O)NCCc2ccccn2)c1,112.6%
27,CSc1ccsc1C(=O)NS(=O)(=O)c1cnn(C)c1,-33.43%

row,SMILES,Percent Effect
1,Cc1ncc(CNc2cnccc2CO)s1,7.83%
2,O=C(NCCN1CCOCC1)NCc1ncc(-c2ccccc2)o1,4.39%
3,CC(C)=CCCC(C)CN1CCC(n2cc(C(C)(C)O)nn2)CC1 (stereo not drawn),-10.5%
4,CN1[C@H](Cn2cncn2)C[C@@H]2CN(C3CCOCC3)CC[C@@H]21.O=C(O)C(F)(F)F.O=C(O)C(F)(F)F,8.742%
5,CCN1C(=O)COC[C@@H]1[C@H](O)c1ccc(NC(=O)COC)cc1,-2.196%
6,Cn1cc(C[C@H]2[C@H](N3CCOCC3)CCN2C(=O)c2ccoc2)cn1,-12.72%
7,CN(CC1CCOC1)S(=O)(=O)c1cccc(C(=O)N2CCOCC2)c1 (stereo not drawn),110.2%
8,c1cnc(OCc2nnc3n2CCN(CC2CC2)C3)nc1,-18.49%
9,Cc1nn(C)c(N(C)C)c1CNCc1cccc(Cn2ccnc2)c1,81.6%
10,Cc1nc(NC(=O)CCOCC(F)(F)F)ccc1Br,7.301%
11,CN(Cc1ccon1)C(=O)C1CC(=O)N(Cc2ccncc2)C1 (stereo not drawn),7.553%
12,CCN(CCC(=O)OC)C(=O)c1cccc(Cn2nc(C)cc2C)c1,2.618%
13,CC(=O)N1CCCC2(C1)CN(c1nncs1)CCO2.O=C(O)C(F)(F)F (stereo not drawn),117%
14,O=C(CN1CCOC(Cn2cccn2)C1)NC1CCN(C2CC2)CC1 (stereo not drawn),-5.348%
15,Cc1nc(COC[C@H]2CC[C@H]3[C@H](CCN3c3ncccn3)O2)cs1.O=C(O)C(F)(F)F,-1.05%
16,CC(=O)NCCC(=O)NC1(c2ccc(Cl)c(Cl)c2)CC1,3.477%
17,O=C(CCn1cncn1)NCC(c1ccco1)N1CCCCC1 (stereo not drawn),106.2%
18,O=C(NCCCN1CCCC1=O)Nc1ccc(Br)cc1Cl,29.75%
19,Cn1cnc(S(=O)(=O)N2CCN(Cc3ccco3)CC2)c1Cl,-3.277%
20,COCCN1CCN(C)C2(CCN(C(=O)c3ccnnc3)CC2)C1=O.O=C(O)C(F)(F)F,1.549%
21,CNC(=O)[C@@H]1C[C@@H](NC(=O)Cc2nonc2C)CN1Cc1sccc1C,27.67%
22,O=C(O)COc1ccc(CN2CCCC(CCc3ccccc3)C2)cc1 (stereo not drawn),98.9%
23,CN(C)Cc1nnc(C(=O)N(C)Cc2ccc(C(F)(F)F)cc2)o1,-9.605%
24,O=c1cc(Cn2ccnc2)nc2n1CCCN(Cc1ccco1)C2,5.269%
25,CC[C@@H]1N(Cc2nccs2)CCC[C@]12CCC(=O)N2C.O=C(O)C(F)(F)F,109.2%
26,CC(=O)c1ccc(CN2CC(Oc3ccccc3C)C2)cc1,1.561%
